Sampled rows, rich in hits. Any-hit rate of the full collection: about 3.7%.
NLRP3 yeast inh = NALP3 inhibition in yeast | Yeast reconstituted NLRP3/ASC/caspase-1, beta-gal luminescence, 24 h | inhibition, % at 10 µM | hit rate 0.39% among 330,000;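 active = inhibition of 50% or more; inactive = inhibition below 50%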;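 also: plate controls were induced DMSO wells for no effect and uninduced yeast grown without galactose for full effect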
tim23-1 inh = growth inhibitors of tim23-1 mutant yeast | inhibition, % at 20 µM | AID 463212 | S. cerevisiae tim23-1 growth, BacTiter-Glo luminescence, 24 h | hit rate 1.3% among 330,000;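 active = growth inhibition of the mutant yeast at or above 50%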;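 also: temperature-sensitive mutant grown at 25 °C; plate controls were DMSO-treated mutant yeast for no effect and medium wells lacking yeast for full effect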
PfHsp90 yeast 2 = inhibits growth of yeast expressing Plasmodium falciparum Hsp90; S. cerevisiae expressing PfHsp90, BacTiter-Glo ATP, 48 h; yeast lacking PDR1 and PDR3 efflux regulators; inhibition, % at 9.4 µM; hit rate 0.32% among 310,000; AID 504621;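 active = every replicate shows inhibition above about 80%, whatever the replicate mean, limit read from the data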;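 also: 0% = DMSO neutral controls and 100% = 20 µM radicicol positive controls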
TIM10 inh = inhibits growth of TIM10 yeast strain. AID 463195. hit rate 1.4% among 330,000. inhibition, % at 10 µM. S. cerevisiae TIM10 strain growth, BacTiter-Glo luminescence, 24 h;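 active = inhibition of 40% or more at the single tested concentration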;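 also: wild-type TIM10 isogenic control strain grown at permissive 25 °C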
tim10-1 inh = growth inhibitors of tim10-1 mutant yeast; S. cerevisiae tim10-1 ts strain growth, BacTiter-Glo, 24 h; inhibition, % at 20 µM; hit rate 2.2% among 330,000; AID 463190;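 active = inhibition of at least 40%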;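 also: mutant grown at 25 °C; 0% = DMSO wells with yeast and 100% = wells holding no yeast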
tim10-1 confirm = confirmation of tim10-1 mutant yeast growth inhibitors. shares compounds with tim10-1 inh. S. cerevisiae tim10-1 ts strain growth, BacTiter-Glo, 24 h. inhibition, % at 20 µM. hit rate 56% among 7,400;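 active = inhibition of yeast growth at or above a set limit in either of two repeat tests at 20 µM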;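 also: tim10-1 mutant grown at permissive 25 °C to find synthetic lethal compounds; 0% = DMSO yeast wells and 100% = medium wells without yeast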
An asterisk follows results filed as active; / = no result shown.

SMILES	NLRP3 yeast inh	tim23-1 inh	PfHsp90 yeast 2	TIM10 inh	tim10-1 inh	tim10-1 confirm
COc1ccc(Nc2nc(N)nc(CSC(=S)N3CCN(c4ccccc4)CC3)n2)cc1	-11	24	-8	4	41*	9
Cc1sc2ncnc(Sc3ccccc3C(=O)Nc3ccccc3Cl)c2c1C	-1	35	39	17	43*	26
CC(=O)NCCC(=O)Nc1ccc(F)cc1C	2	14	/	-1	2	/
NC(=O)c1ccccc1NC(=O)CN1CCN(Cc2ccc(Cl)cc2Cl)CC1	5	12	-16	1	12	/
CCOC(=O)N1CCN(S(=O)(=O)c2ccc(C(=O)N(CCCN(C)C)c3nc4ccc(CC)cc4s3)cc2)CC1	19	18	-1	22	43*	16
O=C(Nc1ccccc1N1CCCCC1)c1ccc([N+](=O)[O-])o1	27	29	/	34	51*	51*
O=C(Nc1ccc(C(=O)N2CCN(c3ccc(F)cc3)CC2)cc1)C1=CSCCO1	11	42	-7	29	47*	36*
Cc1onc(-c2ccc3c(c2)OCO3)c1-c1ccc2[nH]ccc2c1	17	-6	-19	-13	54*	40*
Cc1cc(C)c2sc(NC(=O)c3ccc([N+](=O)[O-])o3)nc2c1	9	24	74	-1	56*	54*
O=C(NCc1ccco1)c1ccc([N+](=O)[O-])o1	12	29	/	-7	42*	28
COc1ccc(-c2c[n+]3c4n2CCCCC4=C(c2ccccc2)C3)cc1	6	37	/	36	45*	17
CCCCNc1c(-c2ccc(OC)c(Sc3ccc(OC)cc3)c2)nc2cnccn12	23	26	22	-3	6	/
Cc1ccc(OCCNC(=O)CNC(=O)c2ccc3c(c2)OCO3)cc1	11	-6	13	4	2	/
COc1cccc(-c2ncc3ccccn23)c1	15	7	-14	1	6	/
CN1CCN(Cc2cc(COCc3ccccc3)c3cccnc3c2O)CC1	30	10	18	9	47*	25
CC(C)c1ccc(/C=C2\C(=O)N(CCN3CCOCC3)C(=S)N2C)cc1	14	43	7	33	45*	40*
COc1ccc(-c2sc(NC(C)=O)nc2-c2ccccc2)cc1	9	33	-4	35	28	/
COc1ccc(CCn2c(C)ccc2C)cc1OC	19	8	/	-5	18	/
Clc1ccc(Cn2ncc3c(N4CCCCC4)ncnc32)c(Cl)c1	15	47	7	22	43*	27
CCCCCc1c(C)nc(Nc2nc(C)c3cc(OC)ccc3n2)[nH]c1=O	20	9	7	16	7	/
Cc1nn(-c2ccccc2)c2c1C(c1ccc([N+](=O)[O-])cc1)C(C#N)=C(N)O2 (stereo not given)	1	12	-6	-2	9	/
Cc1scc(C(=O)N/N=C/c2ccc([N+](=O)[O-])o2)c1C	18	46	/	37	46*	16
C[C@]12C=CC(=O)C=C1CCC1C2CC[C@@]2(C)C1CCC21OCCO1 (stereo not given in full)	27	41	-3	6	5	/
O=C(CCC(=O)N1CCN(c2ccc(Cl)c(Cl)c2)CC1)c1ccccc1	5	23	3	10	42*	15
Cc1cc(Cl)ccc1OCCCC(=O)N1CCN(S(=O)(=O)c2ccccc2)CC1	-4	13	38	-12	16	/
SMILES	NLRP3 yeast inh	tim23-1 inh	PfHsp90 yeast 2	TIM10 inh	tim10-1 inh	tim10-1 confirm
COc1cccc(CNc2ccc(N3CCCCC3)cc2)c1OC	21	15	-31	12	10	/
CCOCc1c(C(=O)OCC(=O)/C(C#N)=C(\C)N)oc2ccccc12	3	9	1	12	20	/
CCCCN(C(=S)NC(=O)c1cc(OC)c(OC)c(OC)c1)c1c(N)n(Cc2ccccc2)c(=O)[nH]c1=O	8	9	1	12	16	/
NS(=O)(=O)c1ccc(CCNC(=O)CN2CCN(Cc3cccc4ccccc34)CC2)cc1	-1	4	12	-9	-1	/
Cc1ccnc(Nc2nc(-c3ccc(F)cc3)cs2)c1	20	47	0	31	42*	14
COCOc1ccc(C=O)c(O)c1	7	13	5	-7	4	/
CC(=O)Nc1sc(N/N=C/c2ccccc2F)nc1-c1ccc(C)cc1	14	28	-3	18	22	/
CCCCSc1nc2c(c(C(F)(F)F)c1C#N)CCC2	4	-13	-53	-8	8	/
CCn1c(C)cc(O)c(C(=O)Nc2cccc(Cl)c2)c1=O	5	15	-6	-3	45*	7
Cc1ccc(S(=O)(=O)/N=C2/NC(=O)/C(=C/c3ccc(Br)o3)S2)cc1	-1	21	-23	5	19	/
COc1ccc(-n2c(=S)[nH]c3ccccc32)cc1	26	26	-5	28	42*	15
CC(C)c1ccc(NS(=O)(=O)c2ccc(-n3cccn3)cc2)cc1	-2	30	-4	11	45*	8
O=C(Nc1ncnc2sc3c(c12)CCCCC3)c1ccc(F)cc1	15	23	/	26	45*	32*
C=CCOC(=O)C(C#N)c1nc2ccccc2nc1N1CCN(Cc2ccc3c(c2)OCO3)CC1 (stereo not given)	9	42	-35	23	41*	26
Cc1cc(N=Nc2ccc(Cl)cc2)cc(CN2CCCC2)c1O	11	25	-4	25	44*	27
CCCCCCc1nc(C(N)=O)c2[nH]c(=O)n(-c3ccc(OCC)cc3)c2n1	7	10	-93	17	17	/
CCC(CC)C(=O)Nc1ccc(Cl)c(Cl)c1	-25	33	-80	13	41*	22
CCOC(=O)c1cc(CNC(=O)c2c(C)oc3c2CCCC3)c(C)o1	7	18	12	10	23	/
Cc1cc(C)n2nc(SCc3c(F)cccc3Cl)nc2n1	18	42	-8	26	48*	33*
COC(=O)C1=C(C)N=C2SC(C#N)=C(N)N2C1c1ccc(OC)cc1 (stereo not given)	15	0	-13	6	1	/
CC1=C(C(=O)N2CCc3ccccc32)C2(CCC(C)CC2)OC1=O (stereo not given)	-7	28	9	22	48*	33*
CCOC(=O)c1c(OCC)[nH]c2c1cc(O)c1ccccc12	-1	41	-4	37	43*	41*
Cc1ccc(C(C)C)c(OCCCN2C(=O)NC(C)(C)C2=O)c1	0	18	/	7	43*	22
